# Laboratory results from PubChem BioAssay AID488969 (Vanderbilt High Throughput Screening Facility, 2010).
# In all, about 110,000 compounds were measured (“z-score”: median about -0.1, highest 2% from about 2 on). For the sample, the highest values were picked, then their nearest neighbours and some compounds at random. The source made the active and inactive calls.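 How the source made its calls: active means z-score in the third read window above 3 or below -3; inactive means the rest.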
# Biological target: Metabotropic glutamate receptor 8 (Rattus norvegicus) (UniProt P70579)
# Sequence (P70579 whole entry, looked up): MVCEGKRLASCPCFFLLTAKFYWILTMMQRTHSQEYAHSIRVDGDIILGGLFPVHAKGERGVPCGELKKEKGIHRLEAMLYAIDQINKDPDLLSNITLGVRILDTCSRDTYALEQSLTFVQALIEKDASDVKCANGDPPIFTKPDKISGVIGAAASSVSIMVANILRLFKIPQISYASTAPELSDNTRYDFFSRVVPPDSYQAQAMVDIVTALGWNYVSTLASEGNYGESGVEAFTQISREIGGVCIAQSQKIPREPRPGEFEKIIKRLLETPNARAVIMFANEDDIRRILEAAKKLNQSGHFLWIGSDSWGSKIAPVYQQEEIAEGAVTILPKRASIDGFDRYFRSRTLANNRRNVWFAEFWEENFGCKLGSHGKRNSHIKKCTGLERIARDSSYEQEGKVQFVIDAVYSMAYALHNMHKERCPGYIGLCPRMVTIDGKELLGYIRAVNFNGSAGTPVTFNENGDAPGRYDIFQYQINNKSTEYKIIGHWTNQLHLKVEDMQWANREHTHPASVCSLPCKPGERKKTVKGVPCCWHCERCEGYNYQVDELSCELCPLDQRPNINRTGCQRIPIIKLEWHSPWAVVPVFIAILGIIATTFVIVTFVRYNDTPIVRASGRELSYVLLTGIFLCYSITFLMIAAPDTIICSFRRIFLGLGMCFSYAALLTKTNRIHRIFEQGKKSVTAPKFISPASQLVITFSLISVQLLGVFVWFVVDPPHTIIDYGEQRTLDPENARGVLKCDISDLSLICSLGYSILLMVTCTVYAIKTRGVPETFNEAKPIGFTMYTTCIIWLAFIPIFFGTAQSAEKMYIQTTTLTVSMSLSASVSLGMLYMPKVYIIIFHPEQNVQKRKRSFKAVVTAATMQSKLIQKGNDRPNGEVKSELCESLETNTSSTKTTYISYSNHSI
# Test: mGluR8 Gi/Go-coupled signaling modulation – cell-based, rat, thallium flux, HTS, primary screen (AID 488969)
# Settings: HEK293 rat mGluR8, GIRK (G protein-gated inwardly rectifying potassium channel) thallium flux, FluoZin2; at 10 µM; stronger effect = higher value; submaximal glutamate (EC20) added with thallium
row,Structure (SMILES),z-score
1,CCOc1ccccc1Nc1nnc(Cc2ccccc2Cl)c(=O)[nH]1,12.8 (active)
2,CC1=CC(C)(C)Nc2ccc(OC(=O)C(Cc3ccccc3)N3C(=O)C4CCCCC4C3=O)cc21 (stereo not drawn),2.63
3,Cc1nc2c(C)cccc2cc1C(=O)N/N=C/c1cccnc1,-0.392
4,CCOC(=O)c1nn(-c2ccc(F)cc2)c2nc(Nc3ccccc3)cc(=O)n12,-0.123
5,COc1ccc(-c2csc(NC(=O)CN3C(=O)CCC3=O)n2)cc1OC,-0.147
6,O=C(CSc1ccccn1)N1CCN(c2ccccc2)CC1,0.0291
7,Cc1ccc(NC(=O)Cn2nnc(-c3ccccc3NC(=O)c3cccs3)n2)cc1,-0.57
8,COc1ccccc1N1CCSC1C(N)=O (stereo not drawn),0.0543
9,COC(=O)CSc1nc(N)c(C#N)c(-c2ccco2)c1C#N,-0.328
10,Cc1nc2c(-c3ccc(F)cc3)c(C)nn2c(C)c1CCC(=O)N1CCN(c2ccccc2)CC1,-0.81
11,COc1ccc(-c2cc3nc(C4CCN(C(=O)OC(C)(C)C)CC4)c(C(=O)O)cn3n2)cc1,-0.691
12,CC(=O)c1c(C)[nH]c(C(=O)Nc2ccc(Cl)c(S(=O)(=O)N3CCOCC3)c2)c1C,1.6
13,O=C(Nc1ccc(Cl)c(Cl)c1)Nc1nnc(CC2=CCCCC2)s1,0.0021
14,CC(=O)Nc1c(OC(C)=O)ccc2c(C)cc(=O)oc12,-0.24
15,CCOCCCn1c(SCC(=O)/C(C#N)=C(\C)N)nc2ccccc2c1=O,-0.243
16,COC(=O)C1=C(C)NC(C)=C(C(=O)OC)C1C(=O)OCC(=O)N1c2ccccc2CC1C (stereo not drawn),0.131
17,CCCC(=O)Nc1cc(=O)n(C)c(=O)n1C,-0.309
18,CCCCNC(=O)CSc1nc2ccccc2c(=O)n1Cc1ccc2c(c1)OCO2,0.908
19,S=C(Nc1ccccc1)c1ccccn1,2.52
20,COc1cc2c(C(=O)NCc3ccc4c(c3)OCO4)cn(C)c(=O)c2cc1OC,-0.397
21,CC(C)(C)NS(=O)(=O)c1ccc(NS(C)(=O)=O)cc1,-0.0947
22,CSc1ccccc1C(=O)Nc1cccc(C(C)=O)c1,3.03 (active)
23,COC(=O)[C@H](CC(C)C)NC(=O)Nc1ccc2c(c1)OCCO2,3.6 (active)
24,Cc1ccc(C(=O)NC(C)c2ccc(F)cc2)cc1 (stereo not drawn),-0.249
25,CCCCn1nnc(NC(=O)COc2cc(C)ccc2C(C)C)n1,1.04
26,CC(=O)c1cccc(NC(=S)NC(=O)c2cccc(C)c2)c1,7.49 (active)
27,Cc1cccc2sc(NC(=O)C3CCN(S(=O)(=O)c4cc([N+](=O)[O-])ccc4Cl)CC3)nc12,0.0365
28,CC(C)C(=O)NC(=S)Nc1nnn(C)n1,0.169
